This excerpt belongs to a sample that is enriched for hits.
FBPA Giardia inh – qHTS Assay for Inhibitors of Fructose-1,6-bisphosphate Aldolase from Giardia Lamblia; Potency, µM (doses to about 59.6 µM), usual class: inhibitors; 290,000 compounds, 0.71% hits; purified Giardia FBPA; AID 2451, 2010; A8B2U2; note: nearly all actives have a fitted effect of over 55% in size
Target sequence (A8B2U2 whole entry, looked up): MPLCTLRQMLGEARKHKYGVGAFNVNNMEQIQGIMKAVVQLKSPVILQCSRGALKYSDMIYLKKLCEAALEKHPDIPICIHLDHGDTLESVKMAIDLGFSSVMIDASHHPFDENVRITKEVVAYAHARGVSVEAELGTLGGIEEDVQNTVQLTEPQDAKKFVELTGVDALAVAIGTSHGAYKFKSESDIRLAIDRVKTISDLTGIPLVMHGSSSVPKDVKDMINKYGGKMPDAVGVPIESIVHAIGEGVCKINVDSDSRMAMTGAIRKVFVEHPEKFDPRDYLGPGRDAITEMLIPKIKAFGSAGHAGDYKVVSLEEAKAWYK
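40 nM FBPA preincubated 10 min at RT with compound (up to 57.5 uM final), then substrate plus GAPDH/TPI/NAD/arsenate coupling and diaphorase/resazurin added. Fluorescence read after 20 min at RT, 525/598 nm.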
LmPK inh – qHTS Assay for Inhibitors of Leishmania Mexicana Pyruvate Kinase (LmPK); Potency, µM (series often up to 57.5 µM), usual class: inhibitors; Q27686; purified LmPK, Kinase-Glo ATP luminescence, 1 h; 290,000 compounds, 0.37% hits; AID 1721, 2009
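Kinase-Glo luminescence read after 1 h RT reaction of 0.1 nM LmPK with 0.5 mM PEP and 0.1 mM ADP. Activity scaled between uninhibited and enzyme-free controls.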
CHX counter – Cycloheximide Counterscreen for Small Molecule Inhibitors of Shiga Toxin | cell reporter, cycloheximide protein synthesis inhibition counterscreen | max response, % | 300,000 compounds, 12% hits | AID 2314, 2010; in the data active = max response mostly above about 13%, no sharp cut-off; inactive = mostly below about 14%; note: read at 38.3 µM for the half of the compounds with a filed dose
Tb PYK inh – qHTS of Trypanosoma Brucei Inhibitors; pyruvate kinase (Trypanosoma brucei), Q57TT1; TbPYK enzyme, Kinase-Glo Plus ATP luminescence, 45 min; Potency, µM (titrated, usually from 76.8 µM), usual class: inhibitors; 410,000 compounds, 0.12% hits; AID 624173, 2012; note: nearly all actives have a fitted effect of over 50% in size
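Assay buffer: 50 mM TEA pH 7.2, 100 mM KCl, 10 mM MgCl2, 0.05% BSA, 0.01% Tween-20. Pyruvate kinase from T. brucei plus substrate met compound, then ADP (130 uM final). Luminescence was read post 45 min RT.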
Shiga toxin inh – A qHTS for Small Molecule Inhibitors of Shiga Toxin; inhibition, % at 38.7 µM; Vero cells, Shiga toxin protein synthesis inhibition reporter; 290,000 compounds, 9.2% hits; AID 2315, 2010; in the data active = inhibition mostly above about 28%, no sharp cut-off; inactive = mostly below about 43%
RE007 growth inh – qHTS Assay for Inhibitors of the HIV-1 protein Vpr. S. pombe RE007 Vpr strain, BacTiter-Glo ATP luminescence, 24 h. Potency, µM (highest dose often 92.2 µM), usual class: inhibitors. 360,000 compounds, 0.21% hits. AID 651644, 2012; active = well fitted falling curve with a large enough effect; inconclusive = small, poorly fitted or top-dose-only effect; inactive = no such curve, though single readings can be large or run the other way; note: nearly all actives have a fitted effect of over 50% in size
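Fission yeast RE007 carrying one integrated HIV-1 vpr copy, seeded at OD 0.01 in PMG+AL medium with 23 nL pinned compound. Grown 24 h at 30 degrees; viability read by BacTiter-Glo luminescence after 5 min.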
Numbers stand for hits; – = inactive; ? = inconclusive; · = no result given; [ ] = remark or other dose. Unless noted, calls come from the whole dose curve; as a rule, active = well fitted curve in the direction sought with a large enough effect; inconclusive = small, poorly fitted or top-dose-only effect, or another doubt; inactive = no such curve, though single readings can be large; an effect the other way counts as inactive or inconclusive.

SMILES | FBPA Giardia inh | LmPK inh | CHX counter | Tb PYK inh | Shiga toxin inh | RE007 growth inh
CSc1ncccc1C(=O)Nc1cccc(S(=O)(=O)N2CCCCC2)c1 | · | · | · | – | · | –
C/C(=N\NC(=O)c1ccc(Br)cc1)c1cccc(NC(=O)c2cccnc2)c1 | – | – | – | – | – | –
N/C(=N\OC(=O)CCC1CCCC1)c1ccccn1 | – | ? | 51.6 | – | 65.2 | –
CC(=NCc1ccco1)c1c(C)[nH]n(-c2nc3ccccc3s2)c1=O | – | – | 48 | – | 56 | ?
CCc1nc(N2CCC3(CC2)OCCO3)c2nnn(Cc3ccccc3)c2n1 | – | – | – | – | – | –
Cc1ccc(NC(=S)NCCc2cnc[nH]2)cc1C | – | – | – | – | – | ?
CCOc1ccccc1N(C)C(=O)NCc1noc2ccccc12 | · | · | · | – | · | ·
N#Cc1cccc(C(=O)C(=O)N2CCN(c3ccccc3)CC2)c1 | · | · | · | · | · | –
Cc1nn2c(-c3ccccc3)nnc2c2ccccc12 | – | – | 11 | – | – | ?
CCOC(=O)c1ccc(NC(=O)N(CC)CC)cc1 | – | – | 37.4 | – | 62.2 | –
Cc1ccc2oc(C(=O)N(Cc3ccccc3F)C3CCS(=O)(=O)C3)c(C)c2c1 (stereo unspecified) | · | · | · | – | · | ·
Cc1ccc2oc(C(=O)NC3CCS(=O)(=O)C3)c(C)c2c1 (stereo unspecified) | – | – | 30 | – | 35 | –
CCOC(=O)N1CCN(Cc2nc3cc(NC(=O)C(C)C)ccc3n2CC)CC1 | – | – | – | – | – | –
CCOC(=O)C(O)(c1ccc(NC(=O)NC2CCCCC2)cc1)C(F)(F)F (stereo unspecified) | – | – | 20 | – | – | –
Cc1cccc(-n2c(C)nc3cc(C(=O)N4CCOCC4)ccc32)c1 | – | – | 13.4 | – | – | –
COc1ccc(-n2c(SCc3ccccc3)nc3c([nH]c4ccccc43)c2=O)cc1 | · | · | · | – | · | ·
COCCN(CCOC)c1ncnc2c1cnn2-c1ccc(Cl)cc1 | – | – | 59.6 | – | 76.3 | –
CC1=C(C(=O)Nc2cc(C(=O)N3CCC(C)CC3)ccc2C)SCCO1 | · | – | – | – | – | –
O=C(NCCc1ccc2c(c1)OCCO2)c1ccc(F)cc1 | – | – | 34.2 | – | – | –
CCCS(=O)(=O)N1CCCC(c2nc(-c3cccc(OC)c3)no2)C1 (stereo unspecified) | – | – | 17.8 | – | – | –
Cc1ccc(-c2cn(-c3ccccc3F)c(=S)[nH]2)cc1 | – | – | 42 | ? | 68 | –
Cc1ccc(NC(=O)CSc2nc(=O)n(Cc3ccncc3)c3c2CCC3)c(C)c1 | · | · | · | – | · | –
COc1ccc(-n2nc3ccc(N)cc3n2)cc1Cl | ? | – | 28 | – | · | –
COc1cc(C(=O)N=c2sc3ccccc3n2C)cc(OC)c1OC | – | – | – | – | – | –
Cc1ccc2nc3c(cc2c1)CC1(C(=O)N(C)C(=O)N(C)C1=O)C1CCCCN31 (stereo unspecified) | – | – | 19 | – | 69 | –
SMILES | FBPA Giardia inh | LmPK inh | CHX counter | Tb PYK inh | Shiga toxin inh | RE007 growth inh
O=C(Nc1cccn2ncnc12)c1ccc(Cl)cc1 | – | – | – | – | – | –
COC1=Nc2ccccc2/C=C\c2ccccc21 | · | · | · | – | · | –
O=C(COC(=O)c1ccc2c(c1)OCO2)Nc1ccccc1 | – | – | 13.3 | – | 41.4 | –
CCOc1ccccc1Nc1ncnc2c1cnn2-c1ccccc1 | – | – | – | – | – | –
COc1cc(/C=C(\CC(=O)O)c2nc3ccccc3s2)cc(OC)c1O | – | – | – | ? | – | –
O=C(Nc1nnc(-c2ccc(F)cc2)s1)c1ccco1 | – | – | – | – | – | –
Cc1ccc(S(=O)(=O)N2CCC(C(=O)N3CCc4ccccc43)CC2)cc1C | · | · | · | – | · | –
CN(C(=O)c1cccnc1)c1nnc(-c2ccccn2)s1 | – | – | 51 | – | – | –
CCCCC(=O)N1CCCC(c2nc(-c3cccc(OC)c3)no2)C1 (stereo unspecified) | – | – | 41.2 | – | 82.5 | –
COc1cccc(C2=NNC(=NCc3ccccc3)SC2)c1 | – | – | 41 | – | 47 | –
COc1ccc(COC(=O)N/N=C2/C[C@@H](O)[C@@H](O)[C@@H]3[C@@H]4C(=O)N(C5CCCCC5)C(=O)[C@H]4CC[C@H]23)cc1 | –[12.9 µM] | · | · | · | · | ·
COc1cccc(-c2noc(C3CCCN(C(=O)c4ccccc4OC)C3)n2)c1 (stereo unspecified) | – | – | 52.1 | – | 47.8 | –
N/C(=N\OC(=O)CCC1CCCCC1)c1cccc([N+](=O)[O-])c1 | – | – | – | – | – | –
N/C(=N\OC(=O)CCC1CCCC1)c1ccc([N+](=O)[O-])cc1 | – | – | 18.9 | – | – | –
Cc1nn2c(-c3cccc(NC(=O)c4ccco4)c3)nnc2c2ccccc12 | – | – | 22 | – | – | –
CCCN(C(=O)c1c(CC)noc1C)c1c(N)n(Cc2ccccc2)c(=O)[nH]c1=O | · | · | · | – | · | –
Cc1c(C(=O)NC2CCCCC2)oc2ccc(F)cc12 | – | – | 51 | – | 114 | –
CCOC(=O)c1ccc(NC(=O)C(CC)CC)cc1 | – | – | 29.9 | – | 71.2 | –
CC(CCC(=O)Nc1nncs1)C(=O)O (stereo unspecified) | – | – | – | – | – | –
NCCNC[C@@H](N)CCCN=C(N)N[N+](=O)[O-] | ? | · | – | · | – | ·
CC(=O)NCCc1nc2cc(NC(=O)c3cccs3)ccc2n1C | – | – | – | – | – | –
CCOC(=O)c1sc(NC(=O)CN2CC(C)OC(C)C2)nc1C (stereo unspecified) | – | – | – | – | – | –
O=C(N/N=C/c1ccc(Br)s1)c1ccco1 | – | – | 54.9 | – | 91.4 | –
Cc1cc(C(=O)Nc2ccc([N+](=O)[O-])cn2)cs1 | – | – | 41 | – | 141 | –
Cc1ccc(-n2nc3ccc(N)cc3n2)cc1Cl | – | – | 32 | – | 67 | –
SMILES | FBPA Giardia inh | LmPK inh | CHX counter | Tb PYK inh | Shiga toxin inh | RE007 growth inh
CCCCCC(=O)Nc1cccc(C2=NOC3(C2)C[C@@H](C(N)=O)N(C(=O)c2ccc(Cl)cc2)C3)c1 (stereo partly specified) | – | – | – | – | – | –
CC(=O)N(C)c1nnc(-c2ccccn2)s1 | – | – | 15 | – | – | –
CCNC(=O)C1(C)CCN(C(=O)c2c(F)cccc2F)C1 (stereo unspecified) | · | · | · | – | · | –
CN(C(=O)c1cccnc1)c1nnc(-c2cccnc2)s1 | – | – | – | – | – | –
O=C(COC(=O)c1ccncc1)Nc1ccccc1 | – | – | 21.0 | – | – | –
O=C(c1ccc2ccccc2c1)C1CCCN(S(=O)(=O)c2cccnc2)C1 (stereo unspecified) | – | – | – | – | – | –
O=C(O)C/C(=C\c1cccc(NC(=O)c2ccccc2Cl)c1)c1nc2ccccc2s1 | – | – | 26 | – | 52 | –
Cc1ccc(OCC(=O)O/N=C(\N)c2ccccn2)cc1C | – | – | 50.8 | – | 94.8 | –
O=C(Nc1ccc(Cl)cc1)NC1CCCC1Cc1ccco1 (stereo unspecified) | – | – | 41 | – | 47 | –
